Screen size: about 53,000 compounds; about 900 (1.7%) showed an effect of 50% or more. Shown is part of a subset that was picked to be rich in strong results.
system: Mycobacterium tuberculosis; test: Cornell - Phenotypic assay to identify agents that inhibit growth of Mycobacterium tuberculosis; assay type: functional; set-up: scale not given: direction of the effect not stated beside the values; conditions: 10 mM as filed; unlikely as a test dose

Row | SMILES | Percent Effect
1 | CC(C)c1cc(N2CCC(CCC(=O)NC3CC3)CC2)n2nccc2n1 | 19.75%
2 | Cc1noc(C(C)N2CCc3[nH]c4ccc(Cl)cc4c3C2)n1 (centres undefined) | 63.72%
3 | O=C(O)C(F)(F)F.O=C(O)C(F)(F)F.c1cncc(-c2ccc3c(c2)CCC32CCN(Cc3nccs3)CC2)c1 | 61.89%
4 | CC(C)c1cc(C(=O)N2CCN(Cc3ccsc3)CC2)n[nH]1 | 50.59%
5 | O=C(NCCC(O)c1ccoc1)Nc1cccs1 (centres undefined) | 106.1%
6 | OCC1(Cc2ccc(Cl)cc2)CCN(Cc2ccccc2O)CC1 | 19.16%
7 | CCCC(=O)N(CCCN1CCOCC1)c1nc2c(Cl)cccc2s1.Cl | 9.811%
8 | Cc1cc(NC(=O)NCc2nncn2C)ccc1OC(C)C | -0.4289%
9 | CC1CCCCN1C(=O)c1ccc(=O)[nH]n1 (centres undefined) | -37.74%
10 | COCCCN(Cc1ccccn1)S(=O)(=O)c1ccc(OC)cc1 | -5.527%
11 | FC(F)(F)c1cc(-c2cccs2)nc(N2CCN3CCCC3C2)n1 (centres undefined) | 24.42%
12 | CN(Cc1ccncn1)c1nccc(CCC(F)(F)F)n1 | -20.7%
13 | O=C(O)C(F)(F)F.O=C([C@H]1CC[C@@H]2[C@@H](CCN2C2CCOCC2)O1)N1CCOCC1 | 0.461%
14 | COc1ccc(Cl)cc1S(=O)(=O)N(C)CC(=O)Nc1ccccc1 | 28.1%
15 | Cn1cc(CN2CCC(c3cc(COc4ccc(Cl)cc4)[nH]n3)C2)cn1 (centres undefined) | 8.733%
16 | COCCC(=O)NCc1ccc(-c2ccccc2C(=O)O)cn1 | 57.39%
17 | Cc1cccc(C(=O)NCCNS(=O)(=O)c2cccs2)c1C | 27.49%
18 | CC(C)c1ncc(CN2CCOC(C(=O)Nc3ccccc3)C2)cn1 (centres undefined) | -3.657%
19 | O=C(NCc1ccccc1)N1CCC(Oc2ncccc2Br)CC1 | -14.28%
20 | COCC(=O)N1CCCC(c2cc(C(F)F)n3ncnc3n2)C1.Cl (centres undefined) | -7.323%
21 | O=C(Nc1cnn(Cc2ccc(Cl)cc2)c1)N[C@@H]1C=C[C@H](CO)C1 | 24.39%
22 | CCC1CCCCN1C(=O)Cn1nc(-c2ccc(C)s2)cc(N)c1=O (centres undefined) | 45.47%
23 | Cc1nn(C)cc1C1CC(=O)Nc2c1cnn2C (centres undefined) | 30.3%
24 | COc1ccc(CN(C)CC(=O)Nc2ccc3[nH]c(=O)[nH]c3c2)cc1F | -12.93%
25 | CN1CCO[C@H]2CN(C(=O)c3ccoc3)C[C@H]21.O=C(O)C(F)(F)F | 6.414%

Row | SMILES | Percent Effect
26 | Cc1nn(C)c(=O)c2nn(-c3ccc(F)cc3)c(C)c12 | 2.323%
27 | CN1C(=O)[C@H]2CC[C@@H]1CN(c1ncnc3ccsc13)C2 | 26.9%
28 | CC(=O)N1CCO[C@@H]2CN(S(=O)(=O)c3ccc(C)cc3)CC[C@@H]2C1 | -25.36%
29 | CCOc1ccccc1CN(C)C(=O)CN1C(=O)OC[C@@H]1C(C)C | -25.38%
30 | CC1CCCN(C(=O)c2nnn(-c3ccc(C(F)(F)F)cc3)n2)C1 (centres undefined) | 77.62%
31 | Cc1noc(C2(C)CCN(C(=O)C(C)C)CC2)n1 | -18.49%
32 | CCN1CCn2c(C)cnc2C12CCN(C(=O)C(C)C)CC2.O=C(O)C(F)(F)F.O=C(O)C(F)(F)F | 14.47%
33 | O=C(O)C(F)(F)F.c1ccc(CN2CCC3(CC2)CC(Nc2nccs2)CO3)nc1 (centres undefined) | 10.27%
34 | O=S(=O)(c1ccccc1Br)N1CCC2(CC1)OCCS2 | 54.27%
35 | Cc1ccc(C)c(S(=O)(=O)NCCNc2ccc(-n3cccc3)nn2)c1 | 29.41%
36 | CN(Cc1nnc(C2CC2)n1C)C1CCN(Cc2ccc(F)cc2)C1 (centres undefined) | 10.51%
37 | Cc1cccc(OCC(O)CNCc2c(C)nn(C)c2N(C)C)c1 (centres undefined) | 33.74%
38 | CC(N)Cc1ccccc1Sc1ccc(O)cc1.CC(N)Cc1ccccc1Sc1ccc(O)cc1.O=C(O)C(=O)O (centres undefined) | 102.6%
39 | Cc1nn(C)cc1NC(=O)CC1CCN(CCc2ccccc2)CC1 | 6.464%
40 | Cn1nc(CN2CCCC2)c2c1CN(c1cnccn1)CC2.O=C(O)C(F)(F)F.O=C(O)C(F)(F)F | -1.06%
41 | CCC(CO)(CO)NC(=O)C1CCC(=O)N(CCc2ccccc2)C1 (centres undefined) | 9.017%
42 | Cc1nc(CN2CCC3(CC2)NC(=O)CC3c2ccncc2)cs1.O=C(O)C(F)(F)F.O=C(O)C(F)(F)F (centres undefined) | 21.18%
43 | CCN1CCn2c(C)cnc2C12CCN(C(=O)c1cscn1)CC2.O=C(O)C(F)(F)F.O=C(O)C(F)(F)F | -12.15%
44 | O=C(Nc1ccnc2ccnn12)c1ccc(NC2CC2)nc1 | -11.01%
45 | O=C(c1cc(C2CC2)on1)N1CCC(Oc2ncccc2Cl)CC1 | 82.03%
46 | CSCCC(=O)N1CCCC(c2ncc[nH]2)C1 (centres undefined) | 7.779%
47 | Cn1ncc2c(N3CCS(=O)(=O)CC3)nc(C3CCCC3)nc21 | -13.36%
48 | Cc1ccc(CN2CCC3(C2)C(=O)N(CC(N)=O)c2ccccc23)s1 (centres undefined) | 3.211%
49 | Cc1cccc(-c2noc(C)c2C(=O)NC2CCCOC2)c1.O=C(O)CC(O)(CC(=O)O)C(=O)O (centres undefined) | 20.12%
50 | CC(C)c1ncc(CN2CCCC2c2[nH]ncc2C(=O)N(C)C)cn1 (centres undefined) | -22.16%

Row | SMILES | Percent Effect
51 | CCCOc1ccccc1CCCNc1ncnc2oc(C)nc12 | 30.24%
52 | CCCN(CCc1ccccn1)C(=O)Cn1cc(C)cn1 | 6.805%
53 | CN1CCCN(CC(CC(=O)Nc2ccc(Cl)cc2)C(=O)O)CC1 (centres undefined) | 27.51%
54 | CCOc1ncccc1CNS(=O)(=O)c1ccc2c(c1)CCC2 | 13.09%
55 | CN(C)S(=O)(=O)N1CCN(c2ccnc(N3CCCCC3)n2)CC1 | 38.93%
56 | COCCN1C(=O)CC(N2CCN(c3ccc(F)cc3)CC2)C1=O (centres undefined) | 4.981%
57 | CC(c1nc(C(C)(C)C)no1)N1CCN(Cc2ccco2)CC1 (centres undefined) | 11.7%
58 | Cc1onc(-c2ccncc2)c1C(=O)NC1CCCOC1 (centres undefined) | 52.15%
59 | Cc1nc(C)n(CC2CCCN2CCCc2nc3ccccc3o2)n1 (centres undefined) | 0.1227%
60 | CCOCC(=O)N1CCCn2c(nnc2Cn2cccc2)C1 | -5.462%
61 | Cc1cc(NC(=O)NCc2ccncc2)ccc1OC(C)C | 88.24%
62 | COc1ccc(Cl)cc1C(=O)N1C[C@@H](NC(=O)N(C)C)[C@H](C(C)C)C1 | -26.21%
63 | Fc1cccc(CN2CCC[C@H](Cn3nnc(-c4ccccn4)n3)C2)c1 | 14.75%
64 | CCS(=O)(=O)Nc1ccc(C(=O)NCCCN2CCCC2)cc1 | -15.51%
65 | c1cc(CN2CCCCC2c2ccc(Nc3cnccn3)nc2)ccn1 (centres undefined) | 73.82%
66 | Cc1ccc(N2C[C@H]3CCN(Cc4ccncc4)C[C@H]3C2)nn1.O=C(O)C(F)(F)F | -19.26%
67 | CNc1cc(-c2ccc(COCCN)cc2)c2cc[nH]c2n1 | 26.91%
68 | Cc1ccc(S(=O)(=O)NCC(O)c2ccoc2)s1 (centres undefined) | 10.79%
69 | OCCNc1nccc(-c2cn3nccc3nc2C2CCCCC2)n1 | 15.49%
70 | Cn1cc(CN(Cc2ccccc2)CC(O)c2cccs2)cn1 (centres undefined) | 103.2%
71 | COCc1cccc(NCc2cccnc2)c1 | -54.85%
72 | Cc1ccc(C2(CN3CCN(Cc4cn(C)nc4C)CC3)CC2)cc1.Cl | 56.88%
73 | COc1ccccc1CCNC(=O)C1CCC(Cn2cnnn2)CC1 (centres undefined) | 3.007%
74 | COCc1nc2cc(NCc3scnc3C)ccc2o1 | 107%
75 | CC(C)C(Sc1nnnn1C1CC1)C(=O)NCc1ccccc1 (centres undefined) | -5.783%

Row | SMILES | Percent Effect
76 | Cc1nccn1CCCn1cncc1-c1ccc2c(c1)CC(C)N2C.Cl (centres undefined) | 20.63%
77 | Cc1ccc(-c2cc(C(F)(F)F)nc(N3CCOCC3)n2)s1 | 4.079%
78 | COCCc1noc(C2CCN(C(=O)Nc3cccs3)CC2)n1 | 17.42%
79 | CNC(=O)c1cc(C)nc(C2(C)CCCN2c2cc(C)ncn2)n1 (centres undefined) | -3.041%
80 | Cc1cnn(C2CN(Cc3nc(-c4ccccn4)no3)C2)c1 | -25.23%
81 | Cc1noc(C)c1C(C)NC(=O)N1CCN(c2cccs2)CC1 (centres undefined) | 32.97%
82 | CCS(=O)(=O)N1CCc2c(cccc2NC(=O)NCCOC)C1 | 16.78%
83 | Cc1cnc(C)c(N2CCC(C(=O)O)(n3ccc(C(C)(C)C)n3)CC2)n1 | 5.905%
84 | CCN(Cc1ccncc1)CC1(O)CCN(C(=O)c2cnn(C)c2)C1 (centres undefined) | -5.524%
85 | O=C(O)c1cc(/C=C/c2cccc3ccccc23)ncn1 | 65.34%
86 | CNc1nc2c(s1)C(c1ccccc1Cl)CC(=O)N2 (centres undefined) | 45.9%
87 | COc1cccc(CN(C)C(=O)CCC(=O)c2ccc(Cl)cc2)c1OC | 54.4%
88 | CN1CCCC(c2nccnc2-c2cccc(C(F)(F)F)c2)C1 (centres undefined) | 32.41%
89 | O=C(c1cnc(O)c(Cl)c1)N1CCCC(c2nccs2)C1 (centres undefined) | -10.54%
90 | O=C(CC(SC1CCCCC1)C(=O)O)c1ccc(Cl)cc1 (centres undefined) | 11.66%
91 | CSCC(=O)Nc1nccn1Cc1ccc(Br)cc1 | 106.3%
92 | O=C1NCC(C(=O)Nc2ncc(Cc3ccccc3)s2)N1 (centres undefined) | -21.97%
93 | Cc1ccc(NS(=O)(=O)c2cnn(Cc3ccccc3)c2)c(C(=O)O)c1 | -25.98%
94 | CCc1ccc(CN(CCCn2ccnc2)Cc2ccc(C)s2)o1.O=C(O)CC(O)(CC(=O)O)C(=O)O | 67.99%
95 | C[C@@H]1CN(C2CCN(c3ccccc3F)CC2)C[C@]1(C)O | -0.763%
96 | O=C(c1cc(-c2ccn(CC3CC3)n2)n2ccccc12)N1CCOCC1 | 96.99%
97 | O=C(O)c1cc(/C=C/c2ccc3ccccc3c2)ncn1 | 74.73%
98 | Cc1cnc(-c2nc(O)c3c(n2)CN(C(=O)CC2CCCC2)CC3)cn1 | 2.725%
99 | Cc1cc(CNc2cc(Cl)ccc2OCCS(C)(=O)=O)no1 | -0.6634%

From ChEMBL document CHEMBL3988442, “University of Dundee, Small-Polar-MMV Screening Library” (2021)
